Bioassay records as filed in PubChem.
SENP6 block: SENP6 protease inhibition | Q9GZR1 | Recombinant SENP6 catalytic domain, aminoluciferin luminescence | inhibition, % at 10 µM | 330,000 tested, 1.8% active | AID 2599;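 active means inhibition above about 50% at the single tested dose, limit read from the data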;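 further: plate controls were DMSO wells with enzyme for no effect and DMSO wells lacking enzyme for full effect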
HSP90 refold inh: inhibitors of HSP90 luciferase refolding in rabbit reticulocyte lysate | luciferase refolding luminescence, 3 h | inhibition, % at 5.6 µM | 290,000 tested, 0.91% active | AID 1789;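 active means inhibition above the screen-wide mean plus 3 SD, computed separately per campaign, cut at about 16% in these data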;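 further: 0% = DMSO wells and 100% = 60 µM geldanamycin wells; inhibitors lower the luminescence because luciferase stays unfolded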
Platelet DG rel: platelet dense granule release activity | inhibition, %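 (compounds screened at 7.5 µM in platelet-rich plasma)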 | 300,000 tested, 0.22% active | human platelet-rich plasma, SFLLRN dense granule ATP release, luminescence | AID 1663;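 active means mean replicate score, as percent of positive control, at or above 50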
SENP8 block-1: SENP8 protease inhibition | AID 2540 | inhibition, % at 10 µM | purified SENP8, Z-RLRGG-aminoluciferin cleavage, luminescence | Q96LD8 | 330,000 tested, 1.2% active; in the data active means inhibition above about 50%
Target sequence (Q96LD8 whole entry, looked up): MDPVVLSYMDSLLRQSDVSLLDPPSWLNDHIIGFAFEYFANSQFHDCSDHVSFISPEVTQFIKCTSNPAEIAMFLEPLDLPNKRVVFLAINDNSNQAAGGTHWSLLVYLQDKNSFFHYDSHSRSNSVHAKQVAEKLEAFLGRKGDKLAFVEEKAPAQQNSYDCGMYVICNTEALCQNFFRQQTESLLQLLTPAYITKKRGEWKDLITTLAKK
SENP8 block-2: SENP8 (human) protease inhibition. Q96LD8. recombinant SENP8, Nedd8 substrate fluorescence. inhibition, % at 20 µM. 360,000 tested, 0.64% active. AID 602440; in the data active means inhibition mostly above about 40%, no sharp cut-off; inactive means mostly below about 27%
SENP7 inh: SENP7 protease inhibition; Q9BQF6; 330,000 tested, 1.5% active; recombinant SENP7, Z-RLRGG-aminoluciferin luminescence, 40 min; AID 434973; inhibition, % at 5 µM;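 active means inhibition above about 50% at the single test dose, limit read from the data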;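 further: plate controls were DMSO with enzyme for no effect and no enzyme buffer wells for full effect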
SENP8 conf: confirmation of human SENP8 protease inhibitors | Recombinant SENP8, Z-RLRGG-aminoluciferin luminescence, 60 min | shares compounds with SENP7 inh | 6,200 tested, 40% active | inhibition, % at 12.5 µM;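 active means mean inhibition across replicates above about 50%, limit read from the data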
SENP6 conf: human SENP6 inhibition, confirmed; shares compounds with SENP7 inh; recombinant SENP6, Z-RLRGG-aminoluciferin luminescence; inhibition, % at 12.5 µM; 6,200 tested, 58% active; AID 488915
SENP7 conf: human SENP7 inhibition, confirmed; shares compounds with SENP7 inh; 6,200 tested, 69% active; AID 488917; inhibition, % at 12.5 µM; recombinant SENP7, Z-RLRGG-aminoluciferin luminescence, 40 min
Casp3 SENP sel: inhibits human caspase-3 in SENP selectivity test; shares compounds with SENP7 inh; purified caspase-3, Z-DEVD-aminoluciferin luminescence, 60 min; inhibition, % at 12.5 µM; 6,200 tested, 60% active;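 active means mean inhibition above about 50%, limit read from the data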;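 further: plate controls were enzyme with DMSO for no effect and wells without caspase-3 for full effect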
Target sequence (P42574 28-227 limits assumed): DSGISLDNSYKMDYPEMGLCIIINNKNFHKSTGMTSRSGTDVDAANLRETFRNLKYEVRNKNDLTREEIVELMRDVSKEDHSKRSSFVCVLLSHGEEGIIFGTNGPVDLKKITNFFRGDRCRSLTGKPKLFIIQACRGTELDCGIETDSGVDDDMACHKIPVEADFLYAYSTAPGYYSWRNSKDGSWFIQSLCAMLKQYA
SENP luc ctr: luminescence interference (SENP counter-screen) | inhibition, % at 12.5 µM | shares compounds with SENP7 inh | Pre-incubated SENP8/Z-RLRGG-aminoluciferin, luciferase luminescence interference | AID 488919 | 6,200 tested, 39% active;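 active means mean inhibition above about 50% when retested at one dose, limit read from the data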;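 further: plate controls were DMSO wells with completed reaction for no effect and substrate without enzyme for full effect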
* = called active by the depositor; i = inactive; . = no result shown. Compounds with a hit are over-represented: about 2.8% of the library has one in this group of screens.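 How the source made its calls, unless noted: active means mean inhibition above about 50% in the one-dose retest (limit read from the data); inactive means the rest.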

SMILES	SENP6 block	HSP90 refold inh	Platelet DG rel	SENP8 block-1	SENP8 block-2	SENP7 inh	SENP8 conf	SENP6 conf	SENP7 conf	Casp3 SENP sel	SENP luc ctr
Cc1ccccc1N=C1Nc2ccccc2CS1	85.9*	2.6	10.3	74.0*	21.1	79.8*	34.5	78.8*	95.3*	78.8*	45.1
CC(=O)Nc1ccc(-c2nc3ccccc3c(=O)o2)cc1	-28.8	-1.4	-1.0	-27.8	-111.5	-18.8	.	.	.	.	.
COc1ccc(-c2csc(-n3cccn3)n2)cc1	81.4*	-3.2	-3.4	72.4*	8.6	80.3*	10.5	78.7*	96.2*	65.3*	68.6*
O=C(Cc1cccc(C(F)(F)F)c1)NCC(=O)Nc1cc(Cl)ccc1Cl	-13.8	3.1	-1.5	6.6	4.5	3.3	.	.	.	.	.
Cc1c(C(=O)O)[nH]c2c1C(=O)CC(c1ccc(Cl)cc1)C2 (stereo unspecified)	-6.7	1.2	-2.9	4.7	8.0	90.4*	6.9	5.1	-1.5	-2.1	-5.0
Cc1cc(C(=O)N/N=C/c2ccc3c(c2)OCO3)c(C)o1	73.9*	2.0	12.2	70.4*	-15.1	76.6*	85.9*	83.6*	97.2*	92.9*	58.2*
Cc1c(Cl)cccc1-c1ccc(/C=N/n2cnnc2)o1	-12.5	1.2	1.1	-10.3	-30.0	-4.5	.	.	.	.	.
O=C(CCC(=O)N1CCOc2ccccc21)Nc1ccccc1Br	0.4	-0.3	6.5	-4.5	14.5	7.7	.	.	.	.	.
Cc1nc(Nc2ccccc2)sc1-c1ccccc1	90.1*	-4.8	10.3	82.5*	-110.5	89.6*	93.9*	93.8*	99.7*	70.7*	37.7
COc1cc(NC(=O)c2csc3c2CCCC3)ncn1	61.1*	0.6	7.1	46.9	11.8	-1.0	11.4	4.6	11.9	10.5	5.6
NC1=Nc2cccc3cccc1c23	66.2*	2.5	7.9	10.9	-351.2	1.5	1.3	23.3	9.4	3.0	1.7
COc1ccccc1C(O)c1ncc(-c2cccc(C(F)(F)F)c2)[nH]1 (stereo unspecified)	.	.	.	.	10.5	.	.	.	.	.	.
CC(C)C[C@H]1CN(CCCC[C@@H]2CNC(=O)C(=O)N2CCc2ccccc2)C(=O)C(=O)N1CCC1CCCCC1	.	.	.	.	19.1	.	.	.	.	.	.
COc1ccc2c(c1)C1OCCC1C(c1ccco1)N2 (stereo unspecified)	-3.5	.	22.4	55.6*	-460.1	41.8	64.5*	64.4*	91.2*	88.5*	74.9*
Cc1cccc(/C(N)=N/OC(=O)c2ccco2)c1	91.6*	0.7	-22.6	84.3*	19.1	90.8*	91.1*	92.3*	100.6*	94.1*	85.5*
O=C(C(=O)N1CCN(C/C=C/c2ccccc2)CC1)c1ccccc1	.	.	.	.	16.7	.	.	.	.	.	.
O=C(Nc1ccc(Br)cn1)c1ccc2ccccc2c1	-0.8	1.0	4.0	-11.3	0.0	61.4*	-9.3	-7.0	-1.7	8.3	3.0
O=C(Nc1cccc2ccccc12)N1CC=CCC1	65.4*	3.1	-13.0	14.2	-425.7	41.7	-6.0	-5.2	-11.3	0.7	2.0
O=C(O)c1ccc2cc(-c3ccccc3)[nH]c2c1	95.4*	.	14.1	97.5*	-454.2	99.8*	6.8	100.7*	103.7*	47.8	50.3*
O=C(Nc1cccnc1)c1ccc(-c2ccc(Cl)cc2)o1	-20.1	-3.9	2.2	-6.3	4.2	5.1	.	.	.	.	.
CCc1ccc(S(=O)(=O)Nc2cc(SCC(=O)O)c(O)c3ccccc23)cc1	72.7*	3.0	-7.2	28.1	32.9	30.3	14.9	36.6	12.2	-0.2	8.0
CCCCc1ccc(-c2nn[nH]n2)nc1	.	.	.	.	16.9	.	.	.	.	.	.
COc1ccc(C(=O)c2cc3cccc(OC)c3o2)cc1	83.7*	-6.1	10.6	82.2*	-16.4	82.7*	88.2*	86.3*	97.0*	76.5*	66.4*
CCN(CC)C(=O)C1CCCN(C(=O)c2ccc3nc(-c4cccc(OC)c4)oc3c2)C1 (stereo unspecified)	.	.	.	.	10.2	.	.	.	.	.	.
Cc1ccc(C2C(C#N)=C(N)Oc3n[nH]c(-c4cccs4)c32)cc1 (stereo unspecified)	-8.8	7.8	2.8	-0.5	17.5	1.3	.	.	.	.	.
SMILES	SENP6 block	HSP90 refold inh	Platelet DG rel	SENP8 block-1	SENP8 block-2	SENP7 inh	SENP8 conf	SENP6 conf	SENP7 conf	Casp3 SENP sel	SENP luc ctr
CCc1c(C(=O)OCc2ccccc2)[nH]c(C)c1C	46.2	-4.6	-7.6	-1.2	1.0	17.6	.	.	.	.	.
Cc1ccc2nc(-c3ccccn3)oc2c1	83.3*	13.1	23.7	62.6*	-416.8	80.8*	8.9	70.8*	95.4*	89.2*	43.6
CCCCC/C=C/C1=CC(=O)C[C@H](c2ccc(OC)c(OC)c2)C1	-3.8	.	.	-4.4	6.6	-4.1	.	.	.	.	.
CN1C(=O)[C@@H]2[C@H](C1=O)[C@@H]1C(=O)Nc3ccccc3C(=O)N1[C@@H]2c1ccc(Br)cc1	-15.6	.	2.1	0.9	-16.9	-6.9	.	.	.	.	.
O=C(O)c1cccc(NC(=O)c2cccc(S(=O)(=O)N3CCCCC3)c2)c1	76.8*	10.7	-1.0	64.2*	9.3	78.3*	79.0*	77.0*	93.6*	42.4	65.9*
O=c1cc(-c2ccccc2)[nH]c2nc3ccccc3n12	88.2*	8.5	6.7	87.9*	-307.1	97.7*	1.6	64.0*	64.1*	72.1*	5.4
O=C(NC(=S)Nc1ccc(S(=O)(=O)Nc2nccs2)cc1)c1cccc(F)c1	63.1*	-0.9	-0.2	39.5	8.8	6.3	12.8	8.0	7.8	2.8	-0.2
CC1=NN(C(N)=S)C(=O)C1N=Nc1cccc(C(=O)O)c1 (stereo unspecified)	93.1*	13.2	0.5	85.0*	27.1	90.7*	92.5*	91.7*	100.2*	84.4*	46.6
CCN(CC)Cc1c(C(=O)N/N=C(\C)c2ccncc2)nnn1-c1nonc1N	-5.2	0.8	-1.7	-2.5	12.1	1.0	.	.	.	.	.
N/C(=N\OC(=O)c1ccc(Cl)cc1[N+](=O)[O-])c1ccccn1	59.3*	8.6	12.5	53.4*	3.1	50.6*	38.2	43.0	77.4*	76.8*	4.4
Cc1ccc(-c2noc(-c3cc4ccccc4oc3=O)n2)cc1	17.6	-1.9	-1.6	0.5	-448.5	-4.6	.	.	.	.	.
CCCCN1C(=O)Cc2c1nc(N)c1c(N)nc(N(CCC)CCC)c(C#N)c21	.	0.4	-0.7	.	-327.3	.	.	.	.	.	.
